The results in this text go back to PubChem BioAssay AID1021 (Emory University Molecular Libraries Screening Center, 2008).

Each structure is given as a SMILES string. Several values for one entry are separate records, joined by “and”; a condition that tells them apart may be missing. Equal entries are not always repeated. Out of some 220,000 compounds screened, about 2,100 (0.95%) were called active. This is one part of a sample in which actives are shown more often than they occur. Values without a mark were called inactive.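 How the source made its calls: active means compounds that cut the binding signal by more than half at the single screening dose; inactive means the rest.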

In the test the target is Induced myeloid leukemia cell differentiation protein Mcl-1 (Homo sapiens) (UniProt Q07820). Description: Mcl-1/Bid binding inhibitors, primary screen, biochemical, TR-FRET, 1536-well (AID 1021).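 Further: His-tagged Mcl-1 with europium anti-His antibody binding Bid BH3 peptide; 0% = Mcl-1 plus peptide wells and 100% = peptide-only wells.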 The note with it: TR-FRET Mcl-1/Bid-Dy647 peptide binding, at 21.7 µM, active compounds read high. For orientation: In TR-FRET formats the signal depends on donor and acceptor labels being close together.
Sequence of Induced myeloid leukemia cell differentiation protein Mcl-1 (Homo sapiens) (Q07820 whole entry, looked up): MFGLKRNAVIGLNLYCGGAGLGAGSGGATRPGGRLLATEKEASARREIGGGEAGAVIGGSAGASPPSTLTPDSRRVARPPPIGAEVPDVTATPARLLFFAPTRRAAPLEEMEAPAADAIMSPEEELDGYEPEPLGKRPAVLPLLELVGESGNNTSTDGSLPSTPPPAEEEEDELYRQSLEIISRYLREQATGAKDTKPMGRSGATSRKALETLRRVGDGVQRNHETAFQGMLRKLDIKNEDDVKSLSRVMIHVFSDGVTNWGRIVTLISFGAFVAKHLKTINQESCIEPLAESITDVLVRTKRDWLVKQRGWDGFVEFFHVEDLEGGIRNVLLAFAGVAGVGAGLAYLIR
For orientation: inhibition means the drop in the measured response relative to a control, in per cent. Regarding `C=CCOc1ccc(/C=N/NC(=O)C(C)Sc2ccccn2)cc1OCC` (stereo not given), the inhibition is -8.6%.
Then `C=CCn1c(COc2ccccc2)nnc1SCC(=O)NCC(=O)OCC`, with -8.17%.
As to `CCCCc1nnc(NC(=O)CSc2nc(N)cc(=O)[nH]2)s1`, the inhibition was -5.95%.
Then `Cn1nc(C(F)(F)F)c(-c2ccc(F)cc2)c1NC(=O)CSCC(=O)O`, with -12.6%.
Then `O=C(N/N=C/c1ccc(Br)o1)c1cncc(Br)c1`, with -13.1%; and `Cc1ccc(C(CC(=O)O)Nc2nc(N3CCCCC3)nc(N3CCCCC3)n2)cc1` (stereo not given), with 50.7% (active); and `CCOC(=O)Nc1ccc(NC(=O)OCC)cc1`, with -26.4%.
Regarding `Cc1ccc(-c2nc(SCC(=O)Nc3ccccc3OC(F)F)c3c(C)c(C(=O)O)sc3n2)cc1`, the inhibition was 79.3% (active).
With `O=C(O)CC12CC3CC(C1)CC(n1ncc(NCc4ccc(F)cc4)c(Cl)c1=O)(C3)C2` the figure was -0.52%.
As for `Cc1c(/C=N\NC(=O)c2cc3ccccc3o2)c2ccccc2n1C`, the inhibition was -24.8%.
As for `COCCCNCC(=O)Nc1sc(C)c(C)c1C(=O)OC`, the inhibition is 63.5% (active).
As to `CCOC(=O)C1CCCN(C(=O)COc2ccc(N(C)S(=O)(=O)c3ccc(C)cc3)cc2)C1` (stereo not given), the inhibition was -9.64%.
Then `N#Cc1cccc(NC(=O)COC(=O)c2ccccc2C(=O)c2ccc(Cl)c([N+](=O)[O-])c2)c1`, with -7.05%; and `COc1ccc2[nH]c3c(=O)n(Cc4ccco4)cnc3c2c1`, with 72.9% (active).
With `O=C(N/N=C/c1ccc([N+](=O)[O-])o1)c1cccc(S(=O)(=O)N2CCOCC2)c1`, the inhibition is -61.1%.
Then `CN(c1ccccc1)S(=O)(=O)c1ccc(Cl)c(C(=O)OCC(=O)NCc2ccco2)c1`, with -33.3%; and `Nc1nnnn1CC(=O)N/N=C/c1ccc(-c2cccc(Cl)c2)o1`, with -8.79%.
For the compound `O=C(NCc1ccc2c(c1)OCO2)c1sccc1Br`, the inhibition is -8.46%.
On to `Oc1ccccc1N1CCN(c2ncnc3sc(-c4ccccc4)cc23)CC1`, for which the inhibition was -18.1%.
Turning to `COc1cccc(/C=N\NC(=O)C2=NNC(=O)C2C)c1O` (stereo not given), the inhibition was -128%.
Then `Clc1ccc(C[n+]2cc(-c3ccc(Cl)cc3)n3c2CCC3)cc1`, with -1.66%.
Then `COc1ccccc1C1C(C#N)=C(N)Oc2c1c(-c1ccccc1)nn2-c1ccccc1` (stereo not given), with 97.3% (active).
With `CC(NC(=O)COC(=O)c1ccc2c(c1)OCO2)c1ccccc1` (stereo not given) the figure was -4.79%; with `CS(=O)(=O)c1ccc2nc(NC(=O)c3ccc(N4CCCC4=O)cc3)sc2c1`, -53.4%; with `Cc1c(C=O)c2ccccc2n1CC(=O)O`, -7.49%.
Take `COc1ccc(C2c3c(C)nn(-c4ccccc4)c3NC(=O)N2c2ccccc2)cc1` (stereo not given): the inhibition was 76.8% (active).
Then `COC(=O)N(NC(=O)C(O)(C(C)C)C(C)C)c1ccccc1`, with -9.27%.
On to `CCS(=O)(=O)c1ccc2c(c1)N(S(=O)(=O)c1ccccc1)CC(C(=O)O)O2` (stereo not given), for which the inhibition is 52.3% (active).
Then `COC(=O)c1c(C(=O)OC)c2n(c1C)CCS2`, with -18.6%; and `NS(=O)(=O)c1cccc(NC(=O)COC(=O)/C=C/c2ccco2)c1`, with -10.4%; and `O=C(NNC1=C(C(=O)C(F)(F)F)CCC1)c1ccncc1`, with -42.6%.
Turning to `CCC(=O)/C=C1\Sc2ccccc2N1CC`, the inhibition was -12.9%.
For the compound `Cc1ccc(S(=O)(=O)c2ccc(Cl)cc2)cc1S(=O)(=O)NC(C(=O)O)C(C)C` (stereo not given), the inhibition is 4.83%.
Then `CC(Sc1nc(-c2ccccc2)cc(C(F)(F)F)n1)C(=O)Nc1ccc2c(c1)OCO2` (stereo not given), with -32.5%; and `O=c1c2ccccc2nnn1CSc1nnnn1-c1ccccc1`, with -28.6%; and `N=C1/C(=C/c2cccn2-c2cccc([N+](=O)[O-])c2)C(=O)N=C2SC=CN12`, with 71.5% (active).
As for `CNC1(c2nnnn2-c2c(C)cccc2C)CCOC(C)(C)C1` (stereo not given), the inhibition was -15.5%.
Then `O=c1cc(CCl)nc2scc(-c3ccccc3)n12`, with -18.4%.
With `COc1ccc2nc(Nc3nc4ccc(NC(C)=O)cc4s3)sc2c1` the figure was 72.8% (active); with `Cc1ccc(-c2csc3nnc(SCC(=O)NCc4ccco4)n23)cc1`, -17.3%; with `Cn1c(CSCC(=O)Nc2ccccc2)nnc1SCc1ccccc1`, 1.29%.
For the compound `COc1cccc(/C=N/NC(=O)c2[nH]nc3c2CCc2ccccc2-3)c1O`, the inhibition is 53.3% (active).
With `O=C(NC1CCCCC1)N1CCc2[nH]c3ccccc3c2C1` the figure was -16.1%; with `NC1=NC[C@@H](Cc2ccc(O)cc2)N1CC1CCCCC1`, -44.1%.
Then `CCOc1ccc(NC(=O)c2cc(C)nc3ccccc23)cc1`, with -4.96%.
Take `Cc1cc(=O)oc2c(C(=O)c3ccccc3)c(OCC(N)=O)ccc12`: the inhibition was -15.3%.
As to `O=[N+]([O-])c1cccc(-c2nnc3c4ccccc4c4ccccc4n23)c1`, the inhibition was 52.9% (active).
As to `O=c1cc(C(F)(F)F)[nH]c(=O)n1C1CCCCC1`, the inhibition is -10.9%.
With `COC(=O)C1=C(N)Oc2cc(C)[nH]c(=O)c2C1c1ccc(Cl)cc1` (stereo not given), the inhibition is -43.4%.
Consider `CS(=O)(=O)c1ccc2nc(NC(=O)CN3CCCCCC3)sc2c1`, for which the inhibition was 55.1% (active).
Then `CN(Cc1ccccn1)Cc1nc(-c2ccc(Cl)cc2)no1`, with 3.34%; and `COc1ccc(OC)c(C2N(c3ccccn3)C(=O)C3CCCN32)c1` (stereo not given), with 51.8% (active).
Then `COc1ccc(CN2CCn3ncc(C(=O)Nc4ccc(Cl)cc4Cl)c3C2=O)cc1`, with 32%.
With `CCN1C(=O)/C(=C2/Sc3ccccc3N2CCCS(=O)(=O)O)SC1=S`, the inhibition is -30.2% and -29.9%.
As to `CCn1cc(C(=O)NCc2ccc3c(c2)OCO3)c2cc(OC)c(OC)cc2c1=O`, the inhibition is 38.8%.
